Experiment [1] addresses Protein kinase C eta type (Homo sapiens) (UniProt P24723). Particulars: at 1 µM; call rule not given here.
For experiment [2] the target is unchanged. Particulars: at 10 µM.
Experiment [3] concerns the target Protein kinase C theta type (Homo sapiens) (UniProt Q04759). Particulars: at 1 µM.
Experiment [4] has the same target. Particulars: at 10 µM.
The target of experiment [5] is T1, Protein kinase C iota type (Homo sapiens) (UniProt P41743).
T1 sequence (whole entry): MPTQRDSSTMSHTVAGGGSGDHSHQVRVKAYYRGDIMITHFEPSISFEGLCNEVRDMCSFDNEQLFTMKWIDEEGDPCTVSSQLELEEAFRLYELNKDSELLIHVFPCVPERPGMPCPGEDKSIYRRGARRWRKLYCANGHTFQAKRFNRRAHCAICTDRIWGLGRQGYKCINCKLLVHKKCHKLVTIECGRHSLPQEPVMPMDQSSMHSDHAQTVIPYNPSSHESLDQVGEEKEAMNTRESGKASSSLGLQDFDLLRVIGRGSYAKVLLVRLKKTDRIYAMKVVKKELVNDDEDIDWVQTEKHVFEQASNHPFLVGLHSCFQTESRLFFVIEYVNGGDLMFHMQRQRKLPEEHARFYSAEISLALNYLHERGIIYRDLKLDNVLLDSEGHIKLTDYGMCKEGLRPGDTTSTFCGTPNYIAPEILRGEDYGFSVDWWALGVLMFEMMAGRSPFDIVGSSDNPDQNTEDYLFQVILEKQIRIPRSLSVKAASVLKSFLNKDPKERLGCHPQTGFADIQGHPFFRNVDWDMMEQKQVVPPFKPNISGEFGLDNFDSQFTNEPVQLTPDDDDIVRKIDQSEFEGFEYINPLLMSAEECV
Particulars: at 1 µM.

For experiment [6], the target named is T1, Protein kinase C iota type (Homo sapiens). Particulars: at 10 µM.
Experiment [7] addresses T2, Serine/threonine-protein kinase D1 (Homo sapiens) (UniProt Q15139).
T2 sequence (whole entry): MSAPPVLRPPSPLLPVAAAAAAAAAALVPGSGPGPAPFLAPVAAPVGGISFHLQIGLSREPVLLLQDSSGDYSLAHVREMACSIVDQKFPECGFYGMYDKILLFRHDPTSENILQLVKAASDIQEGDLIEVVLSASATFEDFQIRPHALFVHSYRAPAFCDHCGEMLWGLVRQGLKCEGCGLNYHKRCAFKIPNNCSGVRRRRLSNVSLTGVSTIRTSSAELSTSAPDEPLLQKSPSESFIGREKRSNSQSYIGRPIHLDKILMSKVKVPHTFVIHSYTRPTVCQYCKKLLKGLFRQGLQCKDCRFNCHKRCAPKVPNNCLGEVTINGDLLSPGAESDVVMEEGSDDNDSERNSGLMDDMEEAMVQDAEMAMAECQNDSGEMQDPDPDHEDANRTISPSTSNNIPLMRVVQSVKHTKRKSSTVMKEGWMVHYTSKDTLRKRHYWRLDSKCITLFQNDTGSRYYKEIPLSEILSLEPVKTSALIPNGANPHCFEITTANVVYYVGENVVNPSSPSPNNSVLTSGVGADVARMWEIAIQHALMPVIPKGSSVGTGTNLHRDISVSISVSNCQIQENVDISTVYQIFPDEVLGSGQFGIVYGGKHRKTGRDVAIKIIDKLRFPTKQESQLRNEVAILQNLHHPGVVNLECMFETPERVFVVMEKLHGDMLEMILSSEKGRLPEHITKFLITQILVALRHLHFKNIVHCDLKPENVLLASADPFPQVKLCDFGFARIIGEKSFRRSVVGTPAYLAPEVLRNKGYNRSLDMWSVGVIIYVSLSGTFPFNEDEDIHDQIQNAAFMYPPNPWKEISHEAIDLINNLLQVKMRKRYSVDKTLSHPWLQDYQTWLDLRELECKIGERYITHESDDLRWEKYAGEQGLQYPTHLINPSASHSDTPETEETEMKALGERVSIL
Particulars: at 1 µM.

Experiment [8] has as its target T2, Serine/threonine-protein kinase D1 (Homo sapiens). Particulars: at 10 µM.
Experiment [9] deals with T3, Serine/threonine-protein kinase D2 (Homo sapiens) (UniProt Q9BZL6).
T3 sequence (whole entry): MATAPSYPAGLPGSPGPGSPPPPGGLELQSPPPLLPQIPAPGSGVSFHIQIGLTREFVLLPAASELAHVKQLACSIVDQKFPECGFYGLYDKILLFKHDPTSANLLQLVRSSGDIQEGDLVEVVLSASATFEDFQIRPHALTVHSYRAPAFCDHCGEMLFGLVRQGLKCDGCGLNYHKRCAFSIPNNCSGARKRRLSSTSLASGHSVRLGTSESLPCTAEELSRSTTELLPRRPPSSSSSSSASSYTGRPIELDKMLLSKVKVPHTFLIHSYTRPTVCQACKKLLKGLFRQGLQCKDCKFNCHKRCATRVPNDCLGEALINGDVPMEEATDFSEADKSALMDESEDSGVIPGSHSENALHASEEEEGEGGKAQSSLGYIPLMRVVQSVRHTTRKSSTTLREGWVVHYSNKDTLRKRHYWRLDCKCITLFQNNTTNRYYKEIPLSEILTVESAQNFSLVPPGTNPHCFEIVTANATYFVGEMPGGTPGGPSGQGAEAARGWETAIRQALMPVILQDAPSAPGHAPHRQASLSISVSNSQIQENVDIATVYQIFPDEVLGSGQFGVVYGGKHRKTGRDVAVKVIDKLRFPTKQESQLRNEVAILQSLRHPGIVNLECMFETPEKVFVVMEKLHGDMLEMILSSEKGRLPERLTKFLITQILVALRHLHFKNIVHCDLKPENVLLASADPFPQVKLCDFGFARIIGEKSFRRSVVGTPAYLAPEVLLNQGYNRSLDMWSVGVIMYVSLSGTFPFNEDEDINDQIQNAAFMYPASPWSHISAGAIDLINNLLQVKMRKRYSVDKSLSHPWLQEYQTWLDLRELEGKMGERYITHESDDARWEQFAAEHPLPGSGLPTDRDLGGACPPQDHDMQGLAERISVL
Particulars: at 1 µM.

Experiment [10] deals with T3, Serine/threonine-protein kinase D2 (Homo sapiens). Particulars: at 10 µM.

Protein kinase C eta type (Homo sapiens), sequence (P24723 whole entry): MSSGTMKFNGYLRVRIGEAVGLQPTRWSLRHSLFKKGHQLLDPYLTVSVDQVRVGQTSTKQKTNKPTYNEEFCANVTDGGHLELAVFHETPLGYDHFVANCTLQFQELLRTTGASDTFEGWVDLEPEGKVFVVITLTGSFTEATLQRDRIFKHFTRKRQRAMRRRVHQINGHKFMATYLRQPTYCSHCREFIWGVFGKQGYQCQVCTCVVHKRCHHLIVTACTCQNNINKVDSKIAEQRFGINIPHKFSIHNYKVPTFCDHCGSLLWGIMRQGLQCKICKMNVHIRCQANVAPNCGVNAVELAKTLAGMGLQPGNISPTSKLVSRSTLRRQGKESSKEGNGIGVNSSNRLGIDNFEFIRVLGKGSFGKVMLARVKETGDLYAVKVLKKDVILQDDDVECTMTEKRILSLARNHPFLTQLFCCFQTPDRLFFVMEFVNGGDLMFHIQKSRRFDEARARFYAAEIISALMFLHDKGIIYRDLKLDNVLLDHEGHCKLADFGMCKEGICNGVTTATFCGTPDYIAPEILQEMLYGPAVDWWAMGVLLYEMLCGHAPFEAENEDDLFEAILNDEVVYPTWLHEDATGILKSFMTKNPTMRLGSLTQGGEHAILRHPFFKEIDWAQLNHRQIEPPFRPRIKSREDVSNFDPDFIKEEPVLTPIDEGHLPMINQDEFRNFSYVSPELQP
Protein kinase C theta type (Homo sapiens), sequence (Q04759 whole entry, looked up): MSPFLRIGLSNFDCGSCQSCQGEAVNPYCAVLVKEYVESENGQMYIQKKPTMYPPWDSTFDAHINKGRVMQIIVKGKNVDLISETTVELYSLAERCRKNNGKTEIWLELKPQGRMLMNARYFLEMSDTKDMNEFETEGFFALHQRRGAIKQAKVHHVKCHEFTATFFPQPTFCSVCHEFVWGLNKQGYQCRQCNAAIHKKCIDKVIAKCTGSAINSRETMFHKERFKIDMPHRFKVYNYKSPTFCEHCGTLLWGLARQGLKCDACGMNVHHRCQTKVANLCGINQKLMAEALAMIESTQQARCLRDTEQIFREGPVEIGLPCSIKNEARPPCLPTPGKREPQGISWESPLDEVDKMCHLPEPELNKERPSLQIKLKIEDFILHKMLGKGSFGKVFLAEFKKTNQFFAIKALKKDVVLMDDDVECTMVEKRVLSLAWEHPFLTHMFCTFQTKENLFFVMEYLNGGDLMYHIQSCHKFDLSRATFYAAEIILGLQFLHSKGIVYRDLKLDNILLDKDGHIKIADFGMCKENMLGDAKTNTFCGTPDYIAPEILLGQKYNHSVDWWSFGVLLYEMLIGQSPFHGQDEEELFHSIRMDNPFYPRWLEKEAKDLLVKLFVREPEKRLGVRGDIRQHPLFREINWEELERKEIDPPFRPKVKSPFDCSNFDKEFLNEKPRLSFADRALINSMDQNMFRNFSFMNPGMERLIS

One may read the residual activity as the signal under treatment as a percentage of the control signal. In the case of `Cc1nc(-c2ccccc2)c(-c2ccncc2)o1`, the residual activity was 101% in [1]; 90% in experiment [2]; 107% in experiment [3]; 103% in [4]; 108% (inactive) in experiment [5]; 103% in [6]. For the same molecule, the residual activity amounted to 113% in experiment [7], 80% in [8], 103% in experiment [9] and 94% in experiment [10].
Consider `Oc1ccc(Nc2nc(-c3ccc(Cl)cc3)cs2)cc1`, for which the residual activity was 78% in [1]; 79% in experiment [2]; 100% in [3]; 114% in experiment [4]; 109% (inactive) in [5]; 103% in experiment [6]. Also, the residual activity worked out at 94% in experiment [7], 100% in experiment [8], 106% in experiment [9] and 93% in experiment [10].
As for `CC[n+]1c(/C=C/N(C)c2ccccc2)n(-c2ccccc2)c2ccc(-c3nc4ccccc4s3)cc21`, the residual activity was 119% in experiment [1]; 88% in experiment [2]; 96% in experiment [3]; 84% in [4]; 93% (inactive) in experiment [5]; 88% in experiment [6]. Also, the residual activity in experiment [7] was 92%; in [8], 90%; in experiment [9], 95%; in [10], 114%.
Turning to `CC(=O)O/N=C1\C(=C2\C(=O)Nc3cc(Br)ccc32)Nc2ccccc21`, the residual activity is 101% in experiment [1]; 106% in [2]; 97% in experiment [3]; 96% in experiment [4]; 104% (inactive) in experiment [5]; 103% in experiment [6]. For the same molecule, the residual activity in experiment [7] is 85%; in [9], 104%; in [10], 102%.
`C[C@@H](N)[C@H]1CC[C@H](C(=O)Nc2ccncc2)CC1`: the residual activity in experiment [1] was 26%; in experiment [2], 5%; in experiment [3], 63%; in [4] it was 17%; in experiment [5], 101% (inactive); in experiment [6] it was 93%. Moreover, the residual activity in experiment [7] is 100%; in experiment [10], 112%.
Take `O=C(Nc1cccc(Nc2cc(Nc3cccc(C(F)(F)F)c3)ncn2)c1)C1CC1`: the residual activity in experiment [1] was 117%; in [2] it was 87%; in experiment [4], 80%; in [5], 97% (inactive); in experiment [6] it was 111%; in experiment [7] it was 99%. The residual activity was 88% in [8], 107% in experiment [9] and 110% in [10].
Regarding `CCN(CC)C(=O)c1ccc(Nc2nc(OCC3CCCCC3)c3nc[nH]c3n2)cc1`, the residual activity was 55% in experiment [2]; 78% in experiment [3]; 39% in experiment [4]; 99% (inactive) in experiment [5]; 103% in [6]; 72% in experiment [7]. Also, the residual activity in [8] worked out at 23%; in experiment [9], 93%; in experiment [10], 51%.
As for `COc1cc2ncc(-c3ccccc3)nc2cc1OC`, the residual activity was found to be 68% in experiment [6], 96% in experiment [9] and 99% in experiment [10].
As for `N#Cc1cnc2cnc(NCc3cccnc3)cc2c1Nc1ccc(F)c(Cl)c1`, the residual activity is 85% in experiment [1]; 83% in [2]; 4% in experiment [3]; 5% in [4]; 80% in experiment [7]; 39% in [8]. In addition, the residual activity in [9] was 101%; in [10] it was 91%.
For the molecule `COc1cc2ncnc(N3CCN(C(=O)Nc4ccc(Oc5ccccc5)cc4)CC3)c2cc1OC`, the residual activity was 98% in [1]; 74% in experiment [2]; 94% in [3]; 108% in experiment [4]; 90% (inactive) in [5]; 99% in experiment [6]. Also, the residual activity in [7] was determined as 102%; in experiment [8], 66%; in experiment [9] it was 103%; in experiment [10], 99%.
Turning to `O=Nc1c(-c2c(O)[nH]c3ccccc23)[nH]c2ccccc12`, the residual activity in experiment [1] is 91%; in [2], 83%; in experiment [3], 81%; in [4], 55%; in experiment [5], 96% (inactive); in experiment [6], 105%. Besides, the residual activity in [7] was 113%; in experiment [8], 65%; in experiment [9], 109%; in experiment [10] it was 98%.
As to `Cc1nc2cc3nc(-c4cccs4)cnc3cc2n1C`, the residual activity in experiment [1] is 107%; in [2], 111%; in [3] it was 110%; in experiment [4], 110%; in experiment [5] it was 97% (inactive); in [6] it was 99%. For the same molecule, the residual activity amounted to 94% in experiment [7], 95% in experiment [8], 96% in experiment [9] and 105% in [10].
Consider `Cn1cc(/C=C2\C(=O)Nc3ccc(S(N)(=O)=O)cc32)c2ccccc21`, for which the residual activity in experiment [1] was 96%; in [2] it was 98%; in experiment [3], 84%; in experiment [4], 49%; in experiment [5] it was 110% (inactive); in [6] it was 87%. Moreover, the residual activity amounted to 84% in [7], 59% in experiment [8], 103% in experiment [9] and 103% in [10].
Consider `CNc1cc2c(Nc3cccc(Br)c3)ncnc2cn1`, for which the residual activity is 80% in experiment [1]; 90% in experiment [2]; 100% in experiment [3]; 94% in experiment [4]; 94% (inactive) in [5]; 102% in experiment [6]. Also, the residual activity in [7] came to 86%; in experiment [8], 49%; in [9], 104%; in [10] it was 98%.
Take `N#CCCc1ccc2c(c1)-c1[nH]c3ccc([N+](=O)[O-])cc3c1CC(=O)N2`: the residual activity in experiment [6] stood at 67%; in experiment [8], 76%.
With `Cc1ccc(NC2=CC(=O)c3sc(C)nc3C2=O)cc1`, the residual activity is 83% in [1]; 86% in [2]; 88% in experiment [3]; 87% in [4]; 106% (inactive) in experiment [5]; 103% in experiment [6]. The residual activity came out at 76% in experiment [7], 73% in experiment [8], 105% in experiment [9] and 85% in [10].
On to `O=C1NC(=O)c2c1c1c3ccccc3[nH]c1c1[nH]c3cc(Br)ccc3c21`, for which the residual activity in experiment [1] is 72%; in [2], 89%; in [3], 80%; in experiment [4], 91%; in experiment [5], 102% (inactive); in experiment [7], 111%. Besides, the residual activity is 72% in experiment [8], 103% in experiment [9] and 90% in experiment [10].
For `CCC(=O)Nc1ccc2ncnc(Nc3cccc(Br)c3)c2c1`, the residual activity in experiment [1] was 85%; in experiment [2] it was 82%; in experiment [3] it was 96%; in experiment [4] it was 95%; in experiment [5], 100% (inactive); in [6] it was 101%. The residual activity in [7] stood at 85%; in experiment [8], 82%; in [9], 105%; in [10], 112%.
As for `CO[C@@H]1[C@H](N(C)C(=O)c2ccccc2)C[C@H]2O[C@]1(C)n1c3ccccc3c3c4c(c5c6ccccc6n2c5c31)C(=O)NC4`, the residual activity was 84% in [1]; 29% in experiment [2]; 15% in experiment [3]; 11% in experiment [4]; 79% (inactive) in experiment [5]; 85% in experiment [6]. Moreover, the residual activity worked out at 85% in [7], 101% in experiment [9] and 92% in experiment [10].

(Values after ChEMBL document CHEMBL2218924, “A broad activity screen in support of a chemogenomic map for kinase signalling research and drug discovery” (Biochem J, 2013).)
